Rows were chosen to be rich in hits. Some 6.2% of all compounds tested hit in one or more screens of this group.
Luc counter: blocks Kinase-Glo luciferase, a counter-screen artifact. Kinase-Glo luciferase, ATP luminescence, 8 min. Q27757. Potency, µM (doses to about 38.3 µM), inactives show at the highest dose activity change, negative = inhibition, usual class: inhibitors. 200,000 tested, 0.28% active; further: nearly all actives have a fitted effect of over 60% in size
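Compound is pinned into ATP-containing buffer (10 uM ATP, imidazole pH 7.2, 7 mM MgCl2). Kinase-Glo luciferase reagent is then added. Light output is recorded following an 8-min room-temperature incubation.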
Gal4-VP16 FLuc: counter-screen for ROR gamma inhibitors: Gal4-VP16 reporter; Drosophila S2 Gal4-VP16 UAS-luciferase, luminescence, 20 h; Potency, µM (titrated, usually from 53.6 µM), for inactives: at the top dose activity, negative = inhibition, usual class: inhibitors; 310,000 tested, 3.5% active;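 further: Gal4-VP16 expression switched on by copper sulfate through the metallothionein promoter; nearly all actives have a fitted effect of over 50% in size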
RORgamma inh: blocks mouse ROR gamma transcriptional activity; 310,000 tested, 5.4% active; P51450; AID 2551; Potency, µM (top dose mostly 53.6 µM), without a hit: at the top dose activity change, negative = inhibition, actives largely listed as inhibitors; Drosophila S2 Gal4-RORgamma UAS-luciferase reporter, 20 h; further: nearly all actives have a fitted effect of over 60% in size
Target sequence (P51450 whole entry, looked up, the tested form may be a part): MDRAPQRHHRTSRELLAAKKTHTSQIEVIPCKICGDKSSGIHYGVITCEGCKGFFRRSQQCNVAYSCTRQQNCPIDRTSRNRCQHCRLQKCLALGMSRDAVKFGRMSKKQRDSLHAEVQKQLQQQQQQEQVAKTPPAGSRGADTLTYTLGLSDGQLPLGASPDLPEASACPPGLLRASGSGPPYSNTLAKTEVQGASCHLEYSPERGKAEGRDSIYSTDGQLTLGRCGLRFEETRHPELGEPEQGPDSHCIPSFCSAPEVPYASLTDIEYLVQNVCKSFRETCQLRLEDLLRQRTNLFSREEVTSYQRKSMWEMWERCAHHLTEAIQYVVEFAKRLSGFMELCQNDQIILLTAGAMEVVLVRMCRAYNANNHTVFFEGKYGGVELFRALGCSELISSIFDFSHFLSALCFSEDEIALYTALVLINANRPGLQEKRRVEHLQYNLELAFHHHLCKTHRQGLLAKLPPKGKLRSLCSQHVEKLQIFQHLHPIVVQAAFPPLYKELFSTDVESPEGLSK
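Compounds are pin-transferred onto Drosophila Schneider cells expressing a copper-inducible Gal4–ROR gamma transactivation domain fusion. After 1 hr, copper sulfate is added to 700 uM final; luciferase is read 20 hr later.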
An asterisk follows results filed as active; [ ] = dose if it differs, or a comment. The call rests on the fitted dose curve; in most records, active means well fitted curve in the direction sought with a large enough effect; inconclusive means small, poorly fitted or top-dose-only effect, or another doubt; inactive means no such curve, though single readings can be large; an effect the other way counts as inactive or inconclusive. On the % scale 0 is the no-effect control and ±100 the full control effect; potency means the concentration at half of the fitted maximal effect.

COCCn1cc(C(=S)N2CCOCC2)c2ccccc21 was read as Luc counter -5.7%, Gal4-VP16 FLuc 8.8% and RORgamma inh -15.3%.
Screening O=C(NCCc1ccccc1)C1(S(=O)(=O)c2ccc(Cl)cc2)CC1 returned Gal4-VP16 FLuc 0.6% and RORgamma inh 20.9%.
Screening COc1ccc(C2=NN(c3ccc(C(=O)O)cc3)C(c3ccc(OC)c(OC)c3)C2)cc1 (stereo not given) returned Gal4-VP16 FLuc -15.4% and RORgamma inh 7.08µM*.
Screening Cc1ccc(C(=O)ONc2ccc(N=O)cc2)cc1 returned Luc counter 12.6µM*, Gal4-VP16 FLuc 12.6µM* and RORgamma inh 25.1µM*.
`CCCn1nnc(NC(=S)NC(=O)Cc2ccccc2)n1` gave Luc counter 0.8%, Gal4-VP16 FLuc 0.5% and RORgamma inh 0.251µM*.
Screening O=C(CNC(=O)c1ccc(-c2ccccc2)cc1)OCc1c(F)cccc1Cl returned Luc counter -3.1%, Gal4-VP16 FLuc -3.2% and RORgamma inh 43.9%.
For CCN(CC)c1ccc2c(-c3ccc(S(=O)(=O)O)cc3S(=O)(=O)[O-])c3ccc(=[N+](CC)CC)cc-3oc2c1 the results were Gal4-VP16 FLuc inconclusive and RORgamma inh -33.6%.
O=C(N/N=C1\CCCc2ccccc21)c1ccccc1Cl was read as Luc counter -3.2%, Gal4-VP16 FLuc 6.2% and RORgamma inh 7.2%.
Screening Cc1ccc(S(=O)(=O)NC(=O)COc2ccccc2C)c(C)c1 returned Gal4-VP16 FLuc inconclusive and RORgamma inh -15.9%.
`O=C(CC(=O)c1ccccc1)Nc1ccccn1` gave Gal4-VP16 FLuc -2.9% and RORgamma inh -19.8%.
For COc1cc(OC)c(C(=O)O/N=C(\N)c2ccccn2)cc1OC the results were Gal4-VP16 FLuc 2.1% and RORgamma inh 27.0%.
Screening CCOC(=O)c1c(C)[nH]c(N=Nc2ccc(OC)cc2)c1C returned Gal4-VP16 FLuc -6.7% and RORgamma inh -40.2%.
`O=C(O)/C(=C\c1cn(-c2ccccc2)nc1-c1cccnc1)NC(=O)c1ccccc1` gave Gal4-VP16 FLuc -9.8% and RORgamma inh 4.2%.
For CC(=O)NC(=O)c1ccc(-c2ccc(Cl)cc2)o1 the results were Luc counter -4.4%, Gal4-VP16 FLuc inconclusive and RORgamma inh 21.3%.
CC12CCC(C(=O)NCc3ccccc3)(OC1=O)C2(C)C (stereo not given) was read as Luc counter -3.4%, Gal4-VP16 FLuc -2.0% and RORgamma inh 23.8%.
For O=C(Nc1ccc(Cl)cc1)/C(=C/c1ccc([N+](=O)[O-])cc1)c1nc2ccccc2s1 the results were Luc counter -1.4%, Gal4-VP16 FLuc 5.01µM* and RORgamma inh 5.01µM*.
For COc1ccc(C(CC(=O)Nc2cc(C)ccn2)N2Cc3ccccc3C2=O)cc1 (stereo not given) the results were Gal4-VP16 FLuc 1.0% and RORgamma inh 12.8%.
COC(=O)C(CC(C)C)NC(=O)c1ccc(F)cc1 (stereo not given) was read as Luc counter 2.5%, Gal4-VP16 FLuc -0.6% and RORgamma inh -6.5%.
Screening Cn1c(=O)n(C)c2cc(S(=O)(=O)NCCO)ccc21 returned Luc counter 0.5%, Gal4-VP16 FLuc 0.7% and RORgamma inh 13.2%.
CCCCn1c(CNC(=O)C(C)(C)C)nc2ccccc21 was read as Luc counter 0.8%, Gal4-VP16 FLuc inconclusive and RORgamma inh 12.6µM*.
`CN1/C(=C\P(=O)(N(C)C)N(C)C)C(C)(C)c2ccccc21` gave Luc counter 8.2%, Gal4-VP16 FLuc 7.94µM* and RORgamma inh -38.6%.
For CCCCC/C=C\C/C=C\CCCCCCCC(=O)NCCCC(=O)O the results were Luc counter -0.9%, Gal4-VP16 FLuc -0.9% and RORgamma inh -15.0%.
For S=C(NCCN1CCOCC1)NC1CCCC1 the results were Luc counter 0.9%, Gal4-VP16 FLuc -9.6% and RORgamma inh -34.6%.
For Cc1cc(N2CCN(c3ccc(F)cc3)CC2)nc(-c2ccccc2)n1 the results were Luc counter 1.0%, Gal4-VP16 FLuc -3.8% and RORgamma inh 10.9%.
Cc1cc(C)n(-c2nc(-n3nc(C)cc3C)c3c4c(sc3n2)COC(C)(C)C4)n1 was read as Luc counter -8.2%, Gal4-VP16 FLuc 12.6µM* and RORgamma inh 3.55µM*.
Screening CC(C)(C)OC(=O)N1CCNc2ccccc2C1 returned Luc counter 1.6%, Gal4-VP16 FLuc inconclusive and RORgamma inh 3.98µM*.
`CC(=C/c1ccccc1)/C=N/NC(=O)c1ccc2nc[nH]c2c1` gave Luc counter -3.5%, Gal4-VP16 FLuc 7.9% and RORgamma inh 8.8%.
CC(C)(C)OC(=O)C(Cl)(C(=O)OC(C)(C)C)c1ccc2nnnn2n1 was read as Luc counter -1.4%, Gal4-VP16 FLuc inconclusive and RORgamma inh 12.6µM*.
`CN(C)c1ccc(-c2nnc(-c3ccccc3F)o2)cc1` gave Gal4-VP16 FLuc inconclusive and RORgamma inh 11.2µM*.
CNC(=O)c1[nH]cnc1C(=O)Nc1ccc(F)cc1 was read as Gal4-VP16 FLuc inconclusive and RORgamma inh 12.6µM*.
Screening COc1ccc(/C=C(\C#N)C(=O)NC(C)c2ccccc2)cc1O (stereo not given) returned Gal4-VP16 FLuc -1.8% and RORgamma inh 13.4%.
`O=C(N/N=C\c1ccc([N+](=O)[O-])s1)C1COc2ccccc2O1` (stereo not given) gave Gal4-VP16 FLuc 2.82µM* and RORgamma inh 3.55µM*.
`COc1ccccc1N(CC(=O)NC(C)(C)C)S(=O)(=O)c1cccs1` gave Luc counter 4.1%, Gal4-VP16 FLuc 1.3% and RORgamma inh -19.1%.
For COCCNC(=S)NN=C1CCCCC1 the results were Luc counter -0.8%, Gal4-VP16 FLuc inconclusive and RORgamma inh 12.6µM*.
`C/C(=N\NC(=O)c1ccc(=O)[nH]n1)c1cccnc1` gave Luc counter 0.1%, Gal4-VP16 FLuc 10.9% and RORgamma inh 0.8%.
For CC(C)c1ccc2c(c1)C1(NN=C(c3ccccc3)S1)C(=O)N2 (stereo not given) the results were Luc counter -7.1%, Gal4-VP16 FLuc 5.01µM* and RORgamma inh 5.62µM*.
Screening CC(C)CC(=O)NC1(C(F)(F)F)C(=O)Nc2c1c(=O)n(C)c(=O)n2C (stereo not given) returned Luc counter 1.4%, Gal4-VP16 FLuc -3.2% and RORgamma inh -12.3%.
CCc1ccc(-c2cn(C3CCCCC3)c(=S)[nH]2)cc1 was read as Luc counter -0.4%, Gal4-VP16 FLuc inconclusive and RORgamma inh 0.708µM*.
Screening CC(C)=CCC1(CC=C(C)C)C(=O)C(C(=O)c2ccccc2)=C2OC(C)(C)CCC2(CC=C(C)C)C1=O (stereo not given) returned Gal4-VP16 FLuc 1.2%[10 µM] and RORgamma inh -3.4%[10 µM].
Screening CCc1ccc(OCC(=O)NCCN(C)C)c(Br)c1 returned Luc counter -3.2%, Gal4-VP16 FLuc -7.4% and RORgamma inh -4.7%.

Bioassay records from PubChem BioAssay.
